Gal4-VP16 FLuc – Gal4-VP16 reporter inhibition counter-screen. Drosophila S2 Gal4-VP16 UAS-luciferase, luminescence, 20 h. Potency, µM (doses to about 53.6 µM), actives largely listed as inhibitors. actives 3.5% (n = 310,000). AID 2546;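 note: Gal4-VP16 expression switched on by copper sulfate through the metallothionein promoter; nearly all actives have a fitted effect of over 50% in size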
KB-V1 cytotox – KB-V1 MDR subline cytotoxicity | Potency, µM (titrated, usually from 46.1 µM), actives largely listed as cytotoxic | actives 3.4% (n = 400,000) | KB-V1 MDR cells viability, CellTiter-Glo, 72 h; note: nearly all actives have a fitted effect of over 60% in size
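Potencies derive from concentration-effect curves fitted to normalized luminescence (CellTiter-Glo) of KB-V1 cells treated for 72 h at 37 degrees C in phenol-red-free DMEM containing 10% FBS.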
MCF10A rereplic – DNA re-replication induction in MCF 10a cells. MCF 10A DNA re-replication, Hoechst nuclear intensity, 48 h. Potency, µM (titrated, usually from 46.1 µM), hits mostly activators. actives 2.9% (n = 350,000); note: nearly all actives have a fitted effect of over 50% in size
SW480 rereplic – DNA re-replication induction in SW480 cells; SW480 DNA re-replication, Hoechst DNA content imaging, 48 h; Potency, µM (series often up to 46.1 µM), hits mostly activators; actives 1.8% (n = 340,000); AID 624297; note: nearly all actives have a fitted effect of over 55% in size
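Cells (250 per well) received 23 nL compound or DMSO by pin tool and were kept 48 hr at 37 C, 5% CO2. Nuclei were then stained with Hoechst for 40 min and scanned for DNA content.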
KB-3-1 cytotox – kills parental KB-3-1 adenocarcinoma cells; KB-3-1 viability, CellTiter-Glo ATP luminescence, 72 h; actives 1.4% (n = 400,000); Potency, µM (series often up to 46.1 µM), hits mostly cytotoxic; note: nearly all actives have a fitted effect of over 60% in size
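72 h, 37 °C compound treatment of KB-3-1 parental cells; CellTiter-Glo added, 10 min, luminescence read. Data corrected against DMSO-only plates and normalized before curve fitting.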
RORgamma inh – ROR gamma (mouse) transcription inhibition. Potency, µM (highest dose often 53.6 µM), actives largely listed as inhibitors. actives 5.4% (n = 310,000). AID 2551. Drosophila S2 Gal4-RORgamma UAS-luciferase reporter, 20 h; note: nearly all actives have a fitted effect of over 60% in size
Target sequence (P51450 whole entry, looked up, the tested form may be a part): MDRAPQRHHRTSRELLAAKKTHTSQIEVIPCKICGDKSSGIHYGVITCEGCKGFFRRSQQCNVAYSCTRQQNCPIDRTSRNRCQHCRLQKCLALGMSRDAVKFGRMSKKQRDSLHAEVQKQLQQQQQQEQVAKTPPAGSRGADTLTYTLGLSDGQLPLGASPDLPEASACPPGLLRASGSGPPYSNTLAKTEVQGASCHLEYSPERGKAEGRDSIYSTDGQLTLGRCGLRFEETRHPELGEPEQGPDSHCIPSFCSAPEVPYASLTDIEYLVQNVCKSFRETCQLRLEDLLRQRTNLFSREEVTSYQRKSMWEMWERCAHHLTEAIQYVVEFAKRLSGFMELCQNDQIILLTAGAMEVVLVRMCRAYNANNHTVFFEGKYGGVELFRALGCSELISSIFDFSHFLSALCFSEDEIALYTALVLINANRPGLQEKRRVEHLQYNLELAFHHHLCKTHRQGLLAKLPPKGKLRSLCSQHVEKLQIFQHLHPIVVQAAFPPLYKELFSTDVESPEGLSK
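In this cell-based reporter format, copper sulfate (700 uM final) drives Gal4–ROR gamma fusion expression from a metallothionein promoter in Drosophila Schneider cells; compounds preincubated 1 hr, reporter read after 20 hr at ambient temperature.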
Hits are given with their value; i = inactive; ? = inconclusive; nt = no result shown; [ ] = dose if it differs, or a comment. Compounds with a hit are over-represented: about 10% of the library has one in this group of screens. Calls come from the whole dose curve; as a rule, active = well fitted curve in the direction sought with a large enough effect; inconclusive = small, poorly fitted or top-dose-only effect, or another doubt; inactive = no such curve, though single readings can be large; an effect the other way counts as inactive or inconclusive.

SMILES	Gal4-VP16 FLuc	KB-V1 cytotox	MCF10A rereplic	SW480 rereplic	KB-3-1 cytotox	RORgamma inh
CCCCN1C(=O)c2ccc(C(=O)Nc3cccc(C)c3C)cc2C1=O	i	i	i	i	i	i
Nc1c(C(=O)N2CCOCC2)sc(=S)n1-c1ccccc1	i	?	i	i	i	i
O=C(O)/C=C/C=C/c1ccccc1	i	nt	nt	nt	nt	i
COc1ccc(-c2cn(-c3ccc(C)cc3)c(S(=O)(=O)CC(=O)Nc3ccccc3)n2)cc1	nt	i	nt	nt	i	nt
O=C(OC(C(=O)N1CCOCC1)c1ccccc1)c1c2c(nc3ccccc13)CCCC2 (stereo not given)	nt	i	nt	nt	i	nt
COc1ccc(NC(=O)C#Cc2ccccc2)cc1	?	i	?	?	20.6µM	i
Oc1c(N=NC(=S)Nc2ccccc2F)c2ccccc2n1Cc1cccc(Cl)c1	3.5µM	i	i	i	6.5µM	?
COc1ccc(NC(=S)NC2CCCCC2)c(OC)c1	?	i	i	i	?	3.16µM
CCc1cccc(CC)c1NC(=S)/C(=C(\[O-])c1ccc(Cl)s1)[n+]1ccccc1	i	i	i[9.22 µM]	i	i	?
C=CCN(CC=C)C(=S)NC(=O)c1ccc([N+](=O)[O-])cc1	0.126µM	?	?	3.66µM	?	0.126µM
Cc1cc[n+](CC(=O)Nc2cc(C(F)(F)F)ccc2Cl)cc1	i	i	23.1µM	i	i	i
O=C(CCC1N=C2c3ccccc3N=C(SCC(=O)Nc3ccc(F)cc3)N2C1=O)NCc1cccs1 (stereo not given)	nt	?	nt	nt	i	nt
O=C(Nc1cc(C(F)(F)F)ccc1Cl)C(NCc1ccccc1)c1ccccc1 (stereo not given)	?	20.6µM	?	?	i	?
O=c1c(O)c(-c2cccs2)oc2ccccc12	i[0.365 µM]	?	?	?	?	22.4µM
C[C@@H]1C(=O)OC2C[C@@]34[C@H]5C[C@@H](C(C)(C)C)[C@@]36C(O)C(=O)O[C@H]6O[C@@]4(C(=O)O5)[C@]21O (stereo not given in full)	i	nt	nt	nt	nt	i
CCOc1ccc(C(=O)COC(=O)c2c(-c3ccccc3)noc2C)cc1	nt	?	6.5µM	?	?	nt
O=C(NCc1ccco1)c1ccc2ccccc2c1	10µM	?	i	i	i	?
Cc1ccc(Cn2c(C(=O)O)c(CNCc3cccs3)c3ccc(C)cc32)cc1	nt	i	nt	nt	i	nt
CN=C1N[C@H](c2ccccc2)N(c2ccccc2)S1	28µM	nt	nt	nt	nt	10µM
COc1ccc(C(=O)N2CCC3(CCCN(c4ncccn4)C3)CC2)cc1	i	nt	nt	nt	nt	i
COc1ccc(C)cc1NC(=O)C1CCN(S(=O)(=O)c2ccc3[nH]c(=O)oc3c2)CC1	nt	i	nt	nt	i	nt
CCOc1ccccc1-n1nnnc1SCC(=O)N(C)C1CCS(=O)(=O)C1 (stereo not given)	nt	i	nt	nt	i	nt
NC(=O)C1CCN(c2nnc(-c3ccc4c(c3)OCCCO4)s2)CC1	nt	i	nt	nt	i	nt
CN(C)CCNCCCNc1c2ccccc2nc2cccc([N+](=O)[O-])c12	nt	i	?	?	0.016µM	nt
O=C1CCCN1c1ccc(S(=O)(=O)Nc2ccc3c(c2)OCCO3)cc1	?	18.4µM	i	i	18.4µM	i
SMILES	Gal4-VP16 FLuc	KB-V1 cytotox	MCF10A rereplic	SW480 rereplic	KB-3-1 cytotox	RORgamma inh
CCN(CC)c1ccc(CN2CCCCCC2)cc1	i	18.4µM	?	?	?	i
CCCCc1nn2c(=O)cc(COC(=O)c3cccs3)nc2s1	nt	i	nt	nt	i	nt
COc1cccc(CNC(=O)Cn2c(=O)n3nc(-c4cccc(C)c4)nc3c3ccccc32)c1	nt	?	nt	nt	i	nt
Cc1ccc(C)c(/C=N/n2cc(-c3ccccc3)[nH]c2=S)c1	?	i	?	i	i	0.282µM
CCc1cccc(C)c1NC(=S)NCc1cccn1C	i	i	i	i	i	?
CCOc1ccc(NC(=O)CN2CCN(C3c4ccccc4-c4ccccc43)CC2)cc1	i	18µM	?	i	i	?
Cc1ccc2c(c1)c1ncnc(N3CCC4(CC3)OCCO4)c1n2C	?	nt	nt	nt	nt	i
O=C(NC1CCCCC1)C(c1cccc2ccccc12)n1c(=O)c(-c2ccco2)nc2ccccc21 (stereo not given)	nt	i	nt	nt	i	nt
COc1ccc(-c2nc3ccccc3nc2-c2ccc(OC)c(OC)c2)cc1OC	i	i	i	i	i	?
O=C(c1cccc(C(=O)N2CCN(c3ccccc3F)CC2)c1)N1CCN(c2ccccc2F)CC1	i	i	i	i	i	i
Cc1cc(-c2ccc(C(C)C)c(S(=O)(=O)N3CCN(c4ccccc4)CC3)c2)on1	i	12µM	?	6.5µM	5.8µM	i
COc1ccc(C(=O)Nc2nc(C)c3cc4c(cc3n2)OCO4)cc1	i	i	?	i	i	i
COC(=O)c1cnn(-c2ccc(C(=O)Nc3cccc(C(C)=O)c3)cc2)c1N	nt	?	nt	nt	i	nt
Cc1ccc(CNC(=O)C2CCCN2S(=O)(=O)c2ccc(F)cc2)cc1 (stereo not given)	i	i	i	i	i	i
COc1c(C(=O)NCCSC(C)(C)C)ccc2ccccc12	i	i	i	i	i	2.2µM
Cc1cccn2c(=O)c3cc(C(=O)NCC4CCCO4)c(=N)n(C4CCCC4)c3nc12 (stereo not given)	i	i	?	18µM	i	?
CN1CCN(C(=O)c2cc(COc3ccc(F)cc3Cl)on2)CC1c1ccccc1 (stereo not given)	i	i	21µM	?	16µM	?
CCOc1ccccc1CNS(=O)(=O)c1cc2c(cc1C)NC(=O)CO2	nt	i	nt	nt	i	nt
O=C(CSc1nnc(CNC(=O)c2ccccc2)n1-c1cccc(Cl)c1)Nc1ccccc1F	nt	i	nt	nt	i	nt
COc1ccc(-n2c(-c3ccc(Br)cc3)n[nH]c2=S)cc1	2.5µM	i	i	i	i	2.2µM
CC(Oc1ccccc1)C(=O)N1CCN(Cc2cc(=O)n3nc(-c4ccccc4Cl)sc3n2)CC1 (stereo not given)	nt	i	nt	nt	i	nt
CCc1cc(/C=C/c2ccnc3ccccc23)ccc1N(C)C	nt	?	nt	nt	6.5µM	nt
COc1cc2c(cc1OC)CN(CCC(=O)c1ccc(Br)cc1)CC2	?	i	i	i	i	11µM
COc1ccc(CNc2nc(-c3ccc(OC)cc3)cc(C(F)(F)F)n2)cc1	nt	i	nt	nt	i	nt
COc1ccc(CNC(=O)Nc2cccc3ccccc23)cc1	?	i	i	i	i	i
O=C(/C=C/c1cn(-c2ccccc2)nc1-c1ccc2c(c1)OCCO2)NCCO	?	i	i	i	i	?
CN1CCN(Nc2nn3c(=O)c4ccccc4nc3s2)CC1	nt	?	nt	nt	i	nt
O=C(COc1ccccc1Br)NC(=O)NC1CCCC1	nt	i	i	15µM	i	nt

Compound activity deposited in PubChem BioAssay by National Center for Advancing Translational Sciences (NCATS).
